Laboratory results: PubChem BioAssay (NCATS)
Results filed as inconclusive are left out. Entries that show only a call come without a potency. The source made the active and inactive calls. Calls follow the shape of the dose curve; as a rule, active = well fitted curve in the direction sought with a large enough effect; inconclusive = small, poorly fitted or top-dose-only effect, or another doubt; inactive = no such curve, though single readings can be large; an effect the other way counts as inactive or inconclusive.

Tests used:
[1] = qHTS of pediatric cancer cell lines to identify multiple opportunities for drug repurposing: Confirmatory screen for Rh41 cells (AID 1347123);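 also: 48 h compound exposure; nearly all actives have a fitted effect of over 60% in size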; also: potency is read from the fitted curve at half-maximal effect
Outline: (§1)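 Viability after 48 h compound treatment at 37C, 500-1,000 cells/well, read as ATP luminescence with CellTiter-Glo. Primary screens used 11-point (MIPE, 0.78 nM-46 µM) or 8-point (NPC, 0.59 nM-46 µM) final concentrations; follow-up screens used 11-point dilutions.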

[2] = qHTS of pediatric cancer cell lines to identify multiple opportunities for drug repurposing: Confirmatory screen for RD cells (AID 1347124);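 also: cells exposed to compound for 48 h before viability readout; nearly all actives have a fitted effect of over 65% in size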; also: potency is read from the fitted curve at half-maximal effect
Outline: as §1

[3] = qHTS of pediatric cancer cell lines to identify multiple opportunities for drug repurposing: Confirmatory screen for Rh18 cells (AID 1347125); also: nearly all actives have a fitted effect of over 55% in size; also: potency is read from the fitted curve at half-maximal effect
Outline: as §1

[4] = qHTS of pediatric cancer cell lines to identify multiple opportunities for drug repurposing: Confirmatory screen for SK-N-SH cells (AID 1347129);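 also: cells exposed to compound for 48 h before viability read; nearly all actives have a fitted effect of over 60% in size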; also: potency is read from the fitted curve at half-maximal effect
Outline: as §1

[5] = target: N-terminal Xaa-Pro-Lys N-methyltransferase 1 (Homo sapiens) (UniProt Q9BV86); assay: qHTS Assay for Inhibitors of N-terminal methyltransferase 1 (NTMT1): LOPAC validation of the NTMT1 SAHH-coupled ThioGlo3 Assay (AID 1347143);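 also: SAH from peptide methylation measured as thiol fluorescence via SAHH coupling and ThioGlo3; nearly all actives have a fitted effect of over 70% in size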; also: potency is read from the fitted curve at half-maximal effect
Sequence of N-terminal Xaa-Pro-Lys N-methyltransferase 1 (Homo sapiens) (Q9BV86 whole entry, looked up): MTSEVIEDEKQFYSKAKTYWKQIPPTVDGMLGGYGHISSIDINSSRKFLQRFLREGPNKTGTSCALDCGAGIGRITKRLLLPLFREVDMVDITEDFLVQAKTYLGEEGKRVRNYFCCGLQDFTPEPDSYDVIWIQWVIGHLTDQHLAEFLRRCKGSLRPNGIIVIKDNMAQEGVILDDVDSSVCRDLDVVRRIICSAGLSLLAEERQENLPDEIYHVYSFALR
Outline: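 Recombinant human NTMT1 (125nM) was pre-incubated 1 min at room temperature with compounds over a concentration range, then a mix of 100uM SAM, 10uM SAHH and 15uM ThioGlo3 (concentrations in added reagent) was added. ThioGlo3 fluorescence (ex 340/em 450nm) after 30 min was normalized to the initial reading.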

[6] = test system: Zika virus NS2B-NS3 protease (unlinked); assay: Optimization of GU AMC qHTS for Zika virus inhibitors: Unlinked NS2B-NS3 protease assay (AID 1347151); also: nearly all actives have a fitted effect of over 80% in size; also: potency is read from the fitted curve at half-maximal effect
Outline: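 Unlinked protease (25 nM final); buffer 10 mM Tris-HCl pH 8.0 + 0.01% Tween 20; AMC substrate; 15 min RT, dark; Δfluorescence normalized to no-inhibitor/no-enzyme controls; 4-parameter Hill fit.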

[7] = qHTS of pediatric cancer cell lines to identify multiple opportunities for drug repurposing: Confirmatory screen for Rh30 cells (AID 1347126); also: nearly all actives have a fitted effect of over 55% in size; also: potency is read from the fitted curve at half-maximal effect
Outline: as §1

Furin (Homo sapiens) = Furin (Homo sapiens) (UniProt P09958); assay: Furin counterscreen qHTS for Zika virus inhibitors (AID 1347149); also: nearly all actives have a fitted effect of over 70% in size; also: potency is read from the fitted curve at half-maximal effect
Sequence of Furin (Homo sapiens) (P09958 whole entry, looked up): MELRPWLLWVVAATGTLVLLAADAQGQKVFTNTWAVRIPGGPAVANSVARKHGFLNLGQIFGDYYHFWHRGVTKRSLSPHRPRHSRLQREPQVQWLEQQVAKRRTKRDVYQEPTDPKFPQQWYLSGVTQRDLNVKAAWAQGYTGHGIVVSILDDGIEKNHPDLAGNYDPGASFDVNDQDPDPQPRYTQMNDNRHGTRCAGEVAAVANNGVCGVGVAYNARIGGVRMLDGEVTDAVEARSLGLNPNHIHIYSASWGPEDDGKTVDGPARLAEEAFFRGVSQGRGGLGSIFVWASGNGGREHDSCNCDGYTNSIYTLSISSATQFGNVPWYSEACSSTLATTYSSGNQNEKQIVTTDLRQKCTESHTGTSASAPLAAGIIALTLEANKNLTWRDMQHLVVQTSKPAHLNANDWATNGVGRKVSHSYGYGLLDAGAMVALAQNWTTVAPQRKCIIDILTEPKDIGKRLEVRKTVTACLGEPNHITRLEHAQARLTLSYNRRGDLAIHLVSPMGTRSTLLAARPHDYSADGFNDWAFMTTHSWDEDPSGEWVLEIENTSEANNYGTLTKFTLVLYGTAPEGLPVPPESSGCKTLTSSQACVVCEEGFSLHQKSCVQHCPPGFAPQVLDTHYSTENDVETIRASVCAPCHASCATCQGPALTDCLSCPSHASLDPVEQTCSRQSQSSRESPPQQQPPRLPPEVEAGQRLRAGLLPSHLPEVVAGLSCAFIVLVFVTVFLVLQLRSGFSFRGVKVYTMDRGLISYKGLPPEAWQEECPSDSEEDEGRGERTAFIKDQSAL
Outline: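 Fluorogenic cleavage of BOC-RVRR-AMC (2 microM final, Km ~15 µM) was monitored (ex 340, em 450 nm) at 37C after 15 min RT preincubation of 5 nM furin with compounds in HEPES pH 7.0 buffer with CaCl2 and Triton X-100. Percent inhibition was fitted to a 4-parameter Hill curve.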

[8] = test system: Zika virus NS2B-NS3 protease (linked construct); assay: Confirmatory screen NINDS AMC qHTS for Zika virus inhibitors (AID 1347152);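 also: AMC fluorescence gain from cleaved Bz-Nle-KRR-AMC substrate over 15 min; top concentration of the series differs between compounds; nearly all actives have a fitted effect of over 70% in size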
Outline: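 Enzyme (1 nM, linked construct) was preincubated with compound for 15 minutes at room temperature in 10 mM Tris-HCl pH 8.0 with 0.01% Tween 20. Bz-Nle-Lys-Arg-Arg-AMC was then added to 10 microM, and AMC fluorescence was recorded immediately and after 15 minutes.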

[9] = test system: Zika virus NS2B-NS3 protease (unlinked complex); assay: Confirmatory screen GU AMC qHTS for Zika virus inhibitors (AID 1347153); also: nearly all actives have a fitted effect of over 70% in size
Outline: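 Fluorescence change (ex 340/em 450 nm) over 15 min, ~20% substrate conversion, normalized to no-inhibitor and no-enzyme controls, then Hill-fitted. Unlinked protease at 25 nM; AMC peptide 10 µM.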

Compound: NC(N)=NC(=O)c1nc(Cl)c(N)nc1N
- Potency [1]: inactive
- Potency [2]: inactive
- Potency [3]: inactive
- Potency [4]: inactive
- Potency [5]: 50.1 µM (active)
- Potency [6]: 23.8 µM (active)

Compound: Cn1cnc2c(F)c(Nc3ccc(Br)cc3Cl)c(C(=O)NOCCO)cc21
- Potency [1]: inactive
- Potency [2]: inactive
- Potency [3]: inactive
- Potency [7]: inactive

Compound: CCC(C)n1ncn(-c2ccc(N3CCN(c4ccc(OC[C@H]5CO[C@](Cn6cncn6)(c6ccc(Cl)cc6Cl)O5)cc4)CC3)cc2)c1=O (some centres undefined)
- Potency [1]: 11.7 µM (active)
- Potency [2]: inactive
- Potency [3]: inactive
- Potency [7]: inactive
- Potency [4]: 14.8 µM (active)

Compound: CCN(CC)CCCC(C)Nc1ccnc2cc(Cl)ccc12 (centres undefined)
- Potency [1]: inactive
- Potency [2]: inactive
- Potency [3]: inactive
- Potency [7]: inactive
- Potency [4]: inactive
- Potency [5]: inactive
- Potency (Furin (Homo sapiens)): inactive
- Potency [6]: 15 µM (active)
- Potency [8]: inactive
- Potency [9]: inactive

Compound: NC(=O)c1ccc(I)c([N+](=O)[O-])c1
- Potency [1]: 43.7 µM (active)
- Potency [2]: inactive
- Potency [3]: inactive
- Potency [4]: 55.4 µM (active)

Compound: Cc1c(C)c2c(c(C)c1O)CCC(C)(COc1ccc(CC3SC(=O)NC3=O)cc1)O2 (centres undefined)
- Potency [1]: inactive
- Potency [2]: inactive
- Potency [7]: inactive
- Potency [4]: inactive

Compound: C#Cc1cccc(Nc2ncnc3cc(OCCOC)c(OCCOC)cc23)c1
- Potency [1]: 9.27 µM (active)
- Potency [2]: inactive
- Potency [3]: inactive
- Potency [4]: inactive

Compound: C[C@]1(c2nc3c(C(N)=O)cccc3[nH]2)CCCN1
- Potency [1]: inactive
- Potency [2]: inactive
- Potency [3]: inactive
- Potency [7]: inactive
- Potency [4]: inactive

Compound: Oc1cccc(-c2nc(N3CCOCC3)c3oc4ncccc4c3n2)c1
- Potency [1]: 0.522 µM (active)
- Potency [3]: 1.7 µM (active)
- Potency [4]: 4.18 µM (active)

Compound: COCC(=O)NCC=Cc1ccc2ncnc(Nc3ccc(Oc4ccc(C)nc4)c(C)c3)c2c1
- Potency [1]: 18.5 µM (active)
- Potency [2]: inactive
- Potency [7]: 2.93 µM (active)
- Potency (Furin (Homo sapiens)): 30.3 µM (active)

Compound: Cc1c(CN2CCN(C(=O)C(C)C)CC2)sc2c(N3CCOCC3)nc(-c3cnc(N)nc3)nc12
- Potency [1]: 0.414 µM (active)
- Potency [2]: 2.08 µM (active)
- Potency [3]: 0.827 µM (active)
- Potency [7]: 0.928 µM (active)
- Potency [4]: 1.05 µM (active)

Compound: CN(C)c1ccc(C2Nc3ccc4ccccc4c3C3=C2C(=O)CC(C)(C)C3)cc1Br (centres undefined)
- Potency [2]: inactive

Compound: CN1CCN(CCCN2c3ccccc3Sc3ccc(C(F)(F)F)cc32)CC1
- Potency [1]: 14.7 µM (active)
- Potency [2]: 23.3 µM (active)
- Potency [3]: 20.8 µM (active)
- Potency [4]: 16.6 µM (active)
- Potency [5]: 44.7 µM (active)
- Potency [6]: inactive
- Potency [8]: inactive
- Potency [9]: inactive

Compound: COc1cccc2cc(-c3nc(C4CCC(C(=O)O)CC4)n4ncnc(N)c34)[nH]c12 (centres undefined)
- Potency [1]: 2.08 µM (active)
- Potency [2]: inactive
- Potency [7]: 10.4 µM (active)
- Potency [4]: 10.5 µM (active)

Compound: Nc1nc2[nH]cc(CCc3ccc(C(=O)N[C@@H](CCC(=O)O)C(=O)O)cc3)c2c(=O)[nH]1
- Potency [1]: inactive
- Potency [2]: inactive
- Potency [3]: inactive
- Potency [7]: inactive
- Potency [4]: inactive

Compound: Nc1nc2ccc(OC(F)(F)F)cc2s1
- Potency [1]: inactive
- Potency [2]: inactive
- Potency [3]: inactive
- Potency [7]: inactive
- Potency [4]: inactive
- Potency [5]: inactive
- Potency [6]: inactive

Compound: COc1ccc(-c2oc3cc(OC)ccc3c2C(=O)c2ccc(C#N)cc2)cc1
- Potency [1]: inactive
- Potency [2]: inactive
- Potency [3]: inactive
- Potency [7]: inactive
- Potency [4]: inactive

Compound: O=NN(CCCl)C(=O)NCCCl
- Potency [1]: inactive
- Potency [2]: inactive
- Potency [3]: inactive
- Potency [7]: inactive
- Potency [4]: inactive
- Potency [6]: inactive

Compound: CCCS(=O)(=O)Nc1ccc(F)c(C(=O)c2c[nH]c3ncc(-c4ccc(Cl)cc4)cc23)c1F
- Potency [1]: 13.1 µM (active)
- Potency [2]: inactive
- Potency [4]: inactive

Compound: CO[C@@H]1[C@H](N(C)C(=O)c2ccccc2)C[C@H]2O[C@]1(C)n1c3ccccc3c3c4c(c5c6ccccc6n2c5c31)C(=O)NC4
- Potency [1]: inactive
- Potency [3]: 4.14 µM (active)
- Potency [7]: inactive
- Potency [4]: inactive

Compound: Cc1cn[nH]c1
- Potency [1]: inactive
- Potency [2]: inactive
- Potency [3]: inactive
- Potency [7]: inactive
- Potency [4]: inactive
- Potency [6]: inactive

Compound: Nc1nc2c(ncn2COCCO)c(=O)[nH]1
- Potency [1]: inactive
- Potency [2]: inactive
- Potency [3]: inactive
- Potency [7]: inactive
- Potency [4]: inactive
- Potency [5]: inactive
- Potency [6]: inactive

Compound: CNCc1ccc(-c2[nH]c3cc(F)cc4c3c2CCNC4=O)cc1
- Potency [1]: 16.5 µM (active)
- Potency [2]: inactive
- Potency [3]: inactive
- Potency [7]: inactive

Compound: COc1cc2nccc(Oc3ccc(NC(=O)NC4CC4)c(Cl)c3)c2cc1C(N)=O
- Potency [1]: 5.85 µM (active)
- Potency [3]: 14.7 µM (active)
- Potency [7]: inactive
- Potency [4]: inactive

Compound: Cc1oncc1C(=O)Nc1ccc(C(F)(F)F)cc1
- Potency [1]: inactive
- Potency [3]: inactive
- Potency [7]: inactive
- Potency [4]: inactive
- Potency [5]: inactive
- Potency [6]: inactive
